Screening data as filed in PubChem BioAssay.
RmlC RmlD mix = RmlC/RmlD inhibition, mixture screen. RmlC/RmlD coupled enzyme inhibition, 384-well mixture HTS. inhibition, % at 5.5 µM. 0.39% of 110,000 active; in the data active = inhibition above about 30%, passing the limit was not always enough; inconclusive = no clear call, values can overlap the other calls
HIV RNase H inh-1 = blocks HIV-1 RNase H cleavage of RNA/DNA duplex; P04585; AID 565; RT-RNase H RNA/DNA duplex cleavage, fluorescence; inhibition, % at 10 µM; 1.9% of 65,000 active; in the data active = inhibition above about 50%
HIV RNase H inh-2 = confirmation of HIV-1 reverse transcriptase RNase H inhibitors. inhibition, % at 10 µM. 39% of 1,000 active. Recombinant RT RNase H, fluorescent RNA/DNA duplex cleavage. shares compounds with HIV RNase H inh-1; in the data active = inhibition above about 48%; inconclusive = no clear call, values can overlap the other calls
Starred values were filed as active, the others as inactive; u = inconclusive; x = no result shown. Shown is part of a subset that was picked to be rich in hits.

SMILES | RmlC RmlD mix | HIV RNase H inh-1 | HIV RNase H inh-2
CCNC(=O)CSc1ncnc2sccc12 | -4 | x | x
O=C(Nc1nnc(-c2ccccc2)o1)Nc1ccccc1Cl | x | 5 | x
CCCCn1c(SCc2ccc(Cl)cc2)nc2c1c(=O)[nH]c(=O)n2C | -15 | 54* | 1
Cc1cc(N2C(=O)C3C4C=CC(C4)C3C2=O)ccc1Br (stereo unspecified) | -1 | -4 | x
O=C(c1ccc2c3n(nc2c1)-c1ccc(Cl)cc1CO3)N1CCOCC1 | -1 | x | x
Cc1ccc(N(Cc2cc(=O)[nH]c3ccccc23)C(=O)c2ccco2)cc1 | 6 | 7 | x
COc1ccccc1N1CCN(C(c2cc3cc(C)ccc3[nH]c2=O)c2nnnn2C2CCCC2)CC1 (stereo unspecified) | 2 | 54* | 26
CCOC(=O)C1CCN(C(=O)Nc2ccc3nc(-c4ccco4)c(-c4ccco4)nc3c2)CC1 | 32 | x | x
CCCCCSc1nc2c(c(=O)[nH]c(=O)n2C)n1CC | -3 | 73* | 42
O=C(Cn1cccc1C(=O)c1ccccc1)NCCCN1CCOCC1 | x | -24 | x
Cc1cccn2c(=O)c3cc(C(=O)NCCN4CCOCC4)c(=N)n(CCc4ccccc4)c3nc12 | x | -34 | x
CCOc1ccccc1C1C(C#N)=C(N)SC(N)=C1C#N | x | -5 | x
CCCCNS(=O)(=O)c1ccc(OC)c(C)c1 | -9 | x | x
O=C(NC(Cc1c[nH]c2ccccc12)c1nnc2n1CCCCC2)c1cccs1 (stereo unspecified) | 7 | -5 | x
CC1OC23CCCCC2C(C#N)(C(=N)O3)C1(C#N)C#N (stereo unspecified) | 2 | x | x
COc1cccc(C(=O)c2c[nH]c(C(=O)NCc3ccco3)c2)c1 | 11 | x | x
COCCOC(=O)c1c(N)n(Cc2ccccc2)c2nc3ccccc3nc12 | 54 | 6 | x
CC1(C)CC(=O)C2=C(C1)OC1=C(C(=O)CC(C)(C)C1)C2c1ccc(O)cc1O | -10 | 56* | -8
O=C(O)c1cc(-c2ccco2)nc2ccc(Br)cc12 | -2 | 78* | 8
COc1ccc(C(=O)NN)cc1COc1ccc(Br)cc1 | -18 | x | x
Cc1ccccc1OCC(=O)Nc1cccc2nsnc12 | -9 | x | x
O=C1c2ccccc2C(=O)N1CSc1nnc2c3ccccc3n(CCc3ccccc3)c2n1 | -7 | x | x
COc1cc(OC)c(C2CC(=O)N3CN(c4ccccc4C)CSC3=C2C#N)cc1OC (stereo unspecified) | -3 | 77* | 72*
O=C(CCN1C(=O)c2ccccc2C1=O)Nc1ccc(-c2nc3ccccc3o2)cc1 | x | 88* | 68*
COC(=O)c1sc(N2C(=O)c3oc4ccccc4c(=O)c3C2c2cccs2)nc1C (stereo unspecified) | -7 | 93* | 57*
SMILES | RmlC RmlD mix | HIV RNase H inh-1 | HIV RNase H inh-2
CC(=O)c1c(O)cc(=O)n(-c2ccccc2)c1-c1cccc2ccccc12 | 10 | x | x
Cc1ccc(-c2nnc(SCC(=O)OC(C)C)n2N)cc1 | 16 | x | x
COC(=O)Nc1sc2c(c1C(=O)NCc1ccco1)CCC2 | 10 | -15 | x
O=C1c2sc3nc4ccccc4n3c2C(=O)N1c1ccccc1Cl | 13 | 85* | 72*
OCCN1CCN(C(=S)c2ccc(Cl)c(Cl)c2)CC1 | 5 | 93* | 66*
Cc1cccc(-c2nsc(SCC(=O)N3CCCC3)n2)c1 | 3 | 79* | 34
CCOC(=O)c1sc(N)nc1-c1ccccc1 | -11 | 71* | 38
O=C(CSc1nc(-c2ccco2)cc(C(F)(F)F)n1)N1CCCc2ccccc21 | -5 | -14 | x
CN=C(c1ccco1)n1c(=S)nc(-c2ccco2)n(C)c1=S | 8 | 55* | u
COc1ccc(-c2ccc3oc(-c4ccc(OC)cc4)c(C#CCCO)c3c2)cc1 | -182 | x | x
COc1ccc(C)cc1S(=O)(=O)N1CCC(C(=O)N2CCOCC2)CC1 | -47 | -6 | x
Cc1ccc2nc(-c3cccc(NC(=O)c4ccc5c(c4)OCCO5)c3)oc2c1 | 2 | 14 | x
O=C(CSc1nnc(COc2ccc(Cl)cc2)o1)N1CCN(c2ccccc2)CC1 | -2 | 0 | x
Cc1noc(C)c1C(=O)N1CCc2ccccc2C1 | -8 | -4 | x
CC(=O)NC(=S)Nc1ccc(-c2nc3ccc(C)cc3s2)cc1 | -4 | x | x
CSc1nnc2c(n1)OC=Nc1ccccc1-2 | -8 | -11 | x
Brc1ccc2[nH]c3nc(SCCN4CCOCC4)nnc3c2c1 | x | 3 | x
CC(C)(C)c1csc(NC(=O)Cn2c(=O)oc3ccccc32)n1 | 10 | 88* | 21
CCOC(=O)c1sc(NC(=O)CSc2nc3c(cc2C#N)CCCCC3)c(C#N)c1C | -1 | x | x
Cc1sc2nc(SCC(=O)NCc3ccco3)n(-c3ccccc3)c(=O)c2c1C | -9 | 27 | x
